Source: PubChem BioAssay (National Center for Advancing Translational Sciences (NCATS))
Compounds with a hit are over-represented: about 2.2% of the library has one in this group of screens.
TGFb inhibitor = qHTS for Inhibitors of TGF-b; HepG2 CAGA-GFP TGF-b/SMAD3 reporter, GFP fluorescence, 18 h; TGF-beta stimulated, 500 pg/mL final; Potency, µM (doses to about 46.1 µM), actives largely listed as inhibitors; 410,000 compounds, 1.2% hits; AID 588855, 2011; further: nearly all actives have a fitted effect of over 65% in size
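GFP signal (ex488/em500-530) from TGF-beta-stimulated HEPG2 CAGA-GFP cells, 500 pg/mL final, 18 h at 37 degrees C in DMEM plus 1% FBS, normalized to unstimulated and DMSO-stimulated controls.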
ATXN viability = Viability Counterscreen for Primary qHTS for Inhibitors of ATXN expression; S2 cells (HEK-293 line with an ATXN2-luciferase reporter) viability, CellTiter-Fluor protease fluorescence, 24 h; Potency, µM (highest dose often 56.7 µM), actives largely listed as cytotoxic; 400,000 compounds, 0.49% hits; AID 651635, 2014; further: nearly all actives have a fitted effect of over 40% in size
HepG2 tox-1 = qHTS for Inhibitors of TGF-b: Cytotox Counterscreen | 410,000 compounds, 0.76% hits | Potency, µM (series often up to 46.1 µM), most hits filed as cytotoxic | HepG2 CAGA-GFP viability, ATP luminescence, 18 h
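CellTiter-Glo luminescence gave cytotoxicity after 18 hours at 37 degrees C. The cells were HepG2 CAGA-GFP in 1% FBS DMEM, stimulated with 500 pg/mL TGF-beta after compound addition. %Activity was normalised to no-cell wells (complete cell-killing) and DMSO (no toxicity), and curves were fitted and classified.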
ATXN2 expr inh = Primary qHTS for Inhibitors of ATXN expression. HEK-293 ATXN2-luciferase reporter, luminescence, 24 h. Potency, µM (titrated, usually from 57 µM), usual class: inhibitors. 360,000 compounds, 0.72% hits. AID 1745845, 2022; further: nearly all actives have a fitted effect of over 55% in size
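ATXN2-luciferase reporter cells (luciferase flanked by upstream and downstream ATXN2 gene portions) were treated 24 h at 37 °C with compounds at up to 57 uM. SteadyGlo luminescence gave expression; GF-AFC fluorescence gave viability.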
LDHA block = qHTS assay for inhibitors of human lactate dehydrogenase; L-lactate dehydrogenase A chain (Homo sapiens), P00338; purified LDHA, NADH/diaphorase-resazurin fluorescence; active compounds read low; activity change, % (values are at about 110 or 230 µM); 480,000 compounds, 0.15% hits; AID 1347041, 2019; in the data active means activity change below about -30%; inconclusive means mostly about -25% to -30%
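Human LDH5 at 2 nM final in Tris HCl pH 7.4 with 0.06 mM NADH and 0.2 mM pyruvate, reacted 5 minutes at room temperature. Remaining NADH coupled via diaphorase/resazurin; resorufin fluorescence read at 0 and 20 minutes, normalized to enzyme-free and DMSO wells.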
mIDH1 inhibitor = qHTS for Inhibitors of mutant isocitrate dehydrogenase 1 (IDH1): qHTS; Isocitrate dehydrogenase [NADP] cytoplasmic (Homo sapiens), O75874; IDH1-R132H enzyme, NADPH consumption, diaphorase/resazurin fluorescence; Potency, µM (doses to about 76.6 µM), hits mostly inhibitors; 390,000 compounds, 0.093% hits; further: nearly all actives have a fitted effect of over 65% in size
Target sequence (O75874 whole entry R132H, stated change not applied): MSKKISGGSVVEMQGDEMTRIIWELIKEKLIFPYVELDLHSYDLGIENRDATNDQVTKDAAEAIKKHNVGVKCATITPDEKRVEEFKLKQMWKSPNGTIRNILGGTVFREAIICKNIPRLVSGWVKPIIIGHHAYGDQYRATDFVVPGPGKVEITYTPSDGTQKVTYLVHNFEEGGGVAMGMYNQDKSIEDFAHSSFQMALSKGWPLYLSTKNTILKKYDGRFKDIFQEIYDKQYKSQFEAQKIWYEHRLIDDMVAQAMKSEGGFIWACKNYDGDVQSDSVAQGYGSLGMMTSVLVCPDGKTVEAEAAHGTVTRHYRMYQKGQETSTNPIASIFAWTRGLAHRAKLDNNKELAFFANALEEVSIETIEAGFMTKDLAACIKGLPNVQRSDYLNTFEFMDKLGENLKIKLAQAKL
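IDH1-R132H (0.5 ug/mL) preincubated 30 min with compound, then NADPH (0.016 mM) and alpha-KG (2 mM) added; 80 min at RT, pH 7.5. Remaining NADPH coupled via diaphorase/resazurin to fluorescence (540/590 nm); concentration-response curves normalized to no-enzyme control.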
TGFb confirm = qHTS for Inhibitors of TGF-b: Confirmation of Cherry Picks | 1,600 compounds, 63% hits | shares compounds with TGFb inhibitor | HepG2 CAGA-GFP TGF-b reporter, GFP fluorescence, 18 h; cells stimulated with TGF-beta, 500 pg/mL | Potency, µM (highest dose often 46.1 µM), usual class: inhibitors; further: nearly all actives have a fitted effect of over 65% in size
HepG2 tox-2 = qHTS for Inhibitors of TGF-b: Cytotox Counterscreen for Cherry Picks; shares compounds with TGFb inhibitor; HepG2 CAGA-GFP viability, ATP luminescence, 18 h; cells stimulated with TGF-beta, 500 pg/mL; Potency, µM (highest dose often 46.1 µM), hits mostly inhibitors; 1,600 compounds, 27% hits; AID 720535, 2013; further: nearly all actives have a fitted effect of over 70% in size
CCL64 TGFb inh = qHTS for Inhibitors of TGF-b: CCL64 Cells Orthogonal Assay for Cherry Picks. shares compounds with TGFb inhibitor. CCL64 CAGA-GFP reporter, TGF-b stimulated, GFP fluorescence, 18 h. Potency, µM (top dose mostly 46.1 µM), actives largely listed as inhibitors. 1,600 compounds, 41% hits. AID 720536, 2013; further: nearly all actives have a fitted effect of over 65% in size
TGFb COP inh = qHTS for Inhibitors of TGF-b: Hit Validation in HepG2 Cells using COP promoter. Potency, µM (titrated, usually from 46.1 µM), most hits filed as inhibitors. 1,600 compounds, 3% hits. AID 720537, 2013. shares compounds with TGFb inhibitor. HepG2 COP-GFP TGF-b reporter, GFP fluorescence, 18 h; cells stimulated by added recombinant TGF-beta; further: nearly all actives have a fitted effect of over 70% in size
A number is an active result; – = inactive; ? = inconclusive; · = no result shown; [ ] = remark or other dose. Unless noted, the call rests on the fitted dose curve; in most records, active means well fitted curve in the direction sought with a large enough effect; inconclusive means small, poorly fitted or top-dose-only effect, or another doubt; inactive means no such curve, though single readings can be large; an effect the other way counts as inactive or inconclusive.

SMILES | TGFb inhibitor | ATXN viability | HepG2 tox-1 | ATXN2 expr inh | LDHA block | mIDH1 inhibitor | TGFb confirm | HepG2 tox-2 | CCL64 TGFb inh | TGFb COP inh
O=C(Nc1cccc(O)c1)c1ccc([N+](=O)[O-])cc1Cl | – | – | – | – | – | – | · | · | · | ·
CCOc1ccc(NC(=S)N(CCCN2CCCC2)Cc2cccn2Cc2ccc(Cl)cc2)cc1 | – | – | – | – | – | – | · | · | · | ·
O=[N+]([O-])c1ccccc1S(=O)NCc1c(Cl)cccc1Cl (configuration not stated) | – | – | – | – | – | · | · | · | · | ·
CCOc1ccc(S(=O)(=O)N2CCN(CC(O)COc3cccc([N+](=O)[O-])c3)CC2)cc1 (configuration not stated) | ? | – | – | – | – | – | ? | – | ? | –
COc1ccc(C(=O)Nc2nc(OCC(F)(F)F)cnc2/C=C\c2ccccc2)c(OC)c1 | – | – | – | – | – | · | · | · | · | ·
CN1CCN(c2ccc(NC(=O)c3ccc([N+](=O)[O-])o3)cc2Cl)CC1 | 10µM | 20µM | – | – | – | – | 8.2µM | 16µM | 23µM | –
C=CCn1c(SCc2nc3sc(C(=O)O)c(C)c3c(=O)[nH]2)nnc1-c1ccccc1 | – | – | – | –[11.3 µM] | – | – | · | · | · | ·
COc1ccc(CN=Cc2c(O)[nH]c3ccccc23)cc1 | – | ? | – | –[11.3 µM] | – | – | · | · | · | ·
O=C1c2cc(Cl)ccc2-c2c(O)cc(Cl)cc21 | 11µM | – | – | ? | – | – | 12µM | ? | 8.2µM | –
CN(c1ccc(F)cc1)S(=O)(=O)c1ccc(Cl)c(C(=O)Nc2ccc3c(c2)CCC3)c1 | 11µM | – | – | – | – | – | ? | – | – | –
CC1CN(c2nc3ccccc3nc2SCC(=O)Nc2cccc(C(F)(F)F)c2)CC(C)O1 (configuration not stated) | 16µM | ? | – | ? | – | – | 23µM | ? | ? | –
CCN(CC)CCCNc1cc(C)nc2cc(-c3cccs3)nn12 | – | ? | – | – | – | – | · | · | · | ·
O=C(CN1C2CCCC1CC(NC(=O)C1CCCCC1)C2)Nc1ccccc1C(F)(F)F (configuration not stated) | ? | ? | – | ? | – | – | 18.4µM | ? | ? | –
Cc1nnc(SC(=O)N2c3ccccc3Sc3ccccc32)s1 | 7.1µM | · | – | 25µM | – | – | 12µM | 15µM | 3.3µM | ?
CC(C)(C)c1ccc(Cn2c(=O)cnc3ccccc32)cc1 | 10µM | – | – | ? | – | – | 18µM | ? | – | –
